# Values joined by “and” are separate entries in the source; they are usually repeats but may differ in a detail not shown here. Identical values can stand only once. The whole screen tested about 260,000 compounds, of which about 1,500 (0.58%) were called active. Not shown: some 5% with an inconclusive outcome. The list is a sample of the results. Entries with a potency or affinity are not part of this list. Values without a mark were called inactive.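 The calls were made as follows: active = inhibition above a set limit at one or more doses, reproduced on every date tested; inconclusive = results disagree between test dates, or hit never tested in dose response; inactive = the rest.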
# Target: Virion infectivity factor (Human immunodeficiency virus type 1 group M subtype B (isolate BH10)) + Virion infectivity factor (Human immunodeficiency virus type 1 group M subtype B (isolate BRU/LAI)) + Virion infectivity factor (Human immunodeficiency virus type 1 group M subtype B (isolate PCV12)) + Virion infectivity factor (Human immunodeficiency virus type 1 group M subtype B (isolate HXB2)) + DNA dC->dU-editing enzyme APOBEC-3G (Homo sapiens) (UniProt P69720+P69721+P69722+P69723+Q9HC16)
# Test: inhibitors of Vif binding to APOBEC3G peptide, primary screen, biochemical, TR-FRET, GST-Vif 1-94, biotin-A3G peptide, dose response retest (AID 1117319);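 also: Vif residues 1-94 fused to GST binding biotinylated APOBEC3G peptide 110-148; 0% = full assay without inhibitor and 100% = GST in place of GST-Vif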
# Conditions: stronger effect = higher value
row,SMILES,inhibition
1,Cc1cccc(NC(=O)C2SC(=Nc3c(C)cccc3C)C(C(=O)N3CCOCC3)=C2N)c1 (stereo not given),13.6%
2,N#Cc1ccccc1CN1C(=O)NC(Cc2c[nH]c3ccccc23)C1=O (stereo not given),-3.01%
3,COc1ccc(C(=O)N/N=C/c2ccc(SC)cc2)cc1,-0.44%
4,COc1ccc(/C=N/NC(=O)c2ccc3c(c2)OCO3)cc1,-0.02%
5,CSCCC(NC(=O)c1ccccc1)C(=O)N/N=C(\C)c1ccccc1 (stereo not given),-5.06%
6,Nc1cc(C(=O)O)ccc1Nc1ccccc1,13%
7,Cc1ccc(NS(=O)(=O)c2cc(N)ccc2Cl)c(C)c1,28.9%
8,Nc1cccc(Nc2ccccc2)c1,1.33%
9,Cc1ccc(Nc2ccc(C(=O)O)cc2N)cc1,15%
10,Cc1ccc(-n2cc(-c3ccccc3)c3c(NN4CCOCC4)ncnc32)cc1,21%
11,COc1cc2nc(N(CCN(C)C)C(=O)c3ccc4ccccc4c3)sc2cc1OC,-3.84%
12,O=C1COc2ccc(C(=O)COC(=O)Cc3ccc(F)cc3)cc2N1,-9.09%
13,Nc1c(C(=O)OCC(=O)Nc2ccc(Cl)cc2[N+](=O)[O-])[nH]c(=O)[nH]c1=O,-3.88%
14,CCc1cc2cccc(C)c2nc1SCC(=O)N1CCN(C(=O)c2ccco2)CC1,5.89% and -1.51%
15,CCc1cc2cc(C)ccc2nc1SCC(=O)N1CCN(C(=O)c2ccco2)CC1,3.37%
16,Cc1cccc(N2CCN(C(=O)c3ccccc3NC(=O)C3=CSCCO3)CC2C)c1 (stereo not given),0.87%
17,Cc1cc(=O)[nH]c2c3ccccc3nn12,-4.45%
18,CCOc1ccc(C2C(C(=O)OC)=C(C)N=C3SCCC(=O)N32)cc1OCC (stereo not given),-1.89%
19,CC(C)C(NCc1c(Cl)cccc1Cl)C(=O)O (stereo not given),-1.01%
20,c1ccc(COn2c(-c3ccccc3)nc3c2CCc2nonc2-3)cc1,-7.03%

row,SMILES,inhibition
1,COn1c(-c2ccccc2)nc2c1CCc1c-2no[n+]1[O-],3.61%
2,Cc1c(C(=O)O)oc2c1C(=O)CC(C)(C)C2,-2.53%
3,CC1CC(C)CN(CC(C)(C)NS(=O)(=O)c2ccccc2)C1 (stereo not given),17.8%
4,O=C1C2C3C=CC(CC3)C2C(=O)N1c1ccc(Cl)cc1 (stereo not given),1.42%
5,CCN(CC)C(=O)[C@H]1C[C@H](CC(=O)NC(C)(C)C)C(=O)N2CCc3c([nH]c4cc(CCC(=O)N(C)C)ccc34)[C@]12C,-0.23%
6,Cc1c(NS(=O)(=O)c2ccc(Cl)c(C(=O)OC(C)C(=O)NCc3ccco3)c2)c(=O)n(-c2ccccc2)n1C (stereo not given),5.59%
7,COC(=O)CNC(=O)C(C)(C)Oc1ccc(Cl)cc1,-6.52%
8,O=C(COC(=O)Cc1ccc(Cl)c(Cl)c1)NCc1ccco1,7.25%
9,COc1ccccc1OCC(=O)NCc1ccco1,8.05%
10,CC(C)(Oc1ccc(Cl)cc1)C(=O)NCC(c1ccco1)N1CCCCC1 (stereo not given),1.39%
11,COc1cccc(OC)c1C(=O)OCC(=O)NCc1ccco1,5.04%
12,O=C(COC(=O)Cc1ccc(F)cc1)NCc1ccco1,-14.6%
13,CNC(=S)N1CCN(c2ccc(Cl)c(Cl)c2)CC1,1.98%
14,O=C1CSC(c2ccc(Cl)c(Cl)c2)N1c1nccs1 (stereo not given),2.94%
15,CN(C)C(=O)c1ccc(NC(=O)CSc2nnc(-c3ccc4c(c3)OCO4)o2)cc1,1.62%
16,C/C(=N\Nc1ccc(F)cc1)c1ccc(N2CCOCC2)c(F)c1,6.07%
17,CC(=O)c1ccc(NC(=O)c2cnsn2)cc1,4.53%
18,CCN(CC)C(=O)[C@H]1C[C@H](CC(=O)NCCc2ccccn2)C(=O)N2CCc3c([nH]c4cc(CCC(=O)N(C)C)ccc34)[C@]12C,17.5%
19,CCNC(=S)N/N=C/c1c(C)nn(-c2cccc(Cl)c2)c1Cl,5.39%
20,CC(=O)C1=C(C)OC(N)=C(C#N)C1c1cc2cc(C)c(C)cc2nc1Cl (stereo not given),9.71%

row,SMILES,inhibition
1,CC(=O)C1=C(C)OC(N)=C(C#N)C1c1cc2cccc(C)c2nc1Cl (stereo not given),-1.1%
2,COc1ccc2nc(NC(=O)C3CCN(C(=O)c4ccc(F)cc4)CC3)sc2c1,-12.6%
3,CCc1oc(C(=O)OC)cc1CSC(=N)N,-0.44%
4,Cc1cc2ccccn2c1C(=O)c1nc(NCc2ccccc2)ncc1Cl,-3.29%
5,COc1cccc(C(=O)OCC(=O)Nc2ccc3c(c2)OCCO3)c1,-5.71%
6,CSc1ncccc1C(=O)OCC(=O)NC(=O)NCCC(C)C,-2.12%
7,O=C(NCC(c1cccs1)N1CCOCC1)c1ccc(Br)o1 (stereo not given),22.6%
8,CC(=O)Nc1ccc(S(=O)(=O)Nc2nccs2)cc1,-1.8%
9,COc1ccc(-c2nnc(Nc3ccc(S(=O)(=O)Nc4nccs4)cc3)c3ccccc23)cc1,12.6%
10,COC(=O)[C@H](C)NC(=O)Nc1ccccc1C(F)(F)F,8.61%
11,CNC(=O)C12CCC(C)(c3nc4cc(C)c(C)cc4nc31)C2(C)C (stereo not given),2.01%
12,CCOC(=O)C1CCN(Cc2cnc(Oc3ccc(N)cc3)s2)CC1,3.48%
13,CCOC(=O)C1CCN(Cc2cnc(Oc3ccc(C(C)(C)C)cc3)s2)CC1,28.3%
14,Cc1cc(CNC(=O)CCc2nnc(CCCCc3ccccc3)o2)nn1C,-5.35%
15,Cc1ccc(-c2cc(Cc3ccc(N(C)C)cc3)c(=O)[nH]n2)cc1,-0.03%
16,CN(C)c1ccc(C(=O)c2ccc(O)cc2O)cc1,-0.42%
17,O=C(Nc1ccc(Cl)cc1)C(c1ccccc1)N(CCO)CCO (stereo not given),-1.42%
18,COC(=O)c1ccc(CSc2nnc(-c3ccccc3)n2C)o1,2.37%
19,O=C(O)c1ccc(C(=O)c2cc([N+](=O)[O-])cc([N+](=O)[O-])c2)cc1,-9.99%
20,O=C(O)c1ccc(S(=O)(=O)c2ccccc2C(=O)O)c([N+](=O)[O-])c1,-4.06%

# — PubChem BioAssay AID1117319 (Southern Research Institute, 2015)
